D1 potentiator = Potentiators of Human D1 Dopamine Receptor: qHTS | D(1A) dopamine receptor (Homo sapiens), P21728 | HEK293 TREx D1 cells, calcium flux, dopamine EC20 potentiation | potentiation, % at 10 µM | 0.036% of 360,000 active | AID 504651, 2011; in the data active means potentiation above about 30%; further: 0% is about no effect
Target sequence (P21728 whole entry, looked up): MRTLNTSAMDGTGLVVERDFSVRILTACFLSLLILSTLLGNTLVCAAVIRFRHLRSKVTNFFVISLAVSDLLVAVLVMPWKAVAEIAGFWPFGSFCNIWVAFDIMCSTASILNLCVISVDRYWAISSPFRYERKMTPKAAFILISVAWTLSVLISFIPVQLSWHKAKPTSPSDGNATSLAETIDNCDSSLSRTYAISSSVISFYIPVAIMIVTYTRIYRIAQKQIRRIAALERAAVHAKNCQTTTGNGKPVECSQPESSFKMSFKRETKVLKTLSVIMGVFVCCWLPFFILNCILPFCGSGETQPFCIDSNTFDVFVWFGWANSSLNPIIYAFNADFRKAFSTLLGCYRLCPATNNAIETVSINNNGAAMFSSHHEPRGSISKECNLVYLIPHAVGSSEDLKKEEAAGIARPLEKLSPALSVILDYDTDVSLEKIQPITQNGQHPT
D1 antagonist = Antagonist of Human D 1 Dopamine Receptor: qHTS. 3.2% of 360,000 active. D(1A) dopamine receptor (Homo sapiens), P21728. HEK293 TREx D1 cells, calcium flux, dopamine EC80; hits give low values. activity change, negative = inhibition, % at 10 µM; in the data active means activity change below about -30%; further: on the % scale 0 is the no-effect control and ±100 the full control effect
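Using tetracycline-induced force-coupled D1 Hek293 cells and a calcium dye, signals were followed for 180 s after compound, then for 180 s after EC80 dopamine, to detect inhibitors.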
D1 agonist = Allosteric Agonists of the Human D1 Dopamine Receptor: qHTS; D(1A) dopamine receptor (Homo sapiens), P21728; HEK293 T-REx D1 cells, calcium flux, agonist mode; activation, % at 2 µM; 1% of 360,000 active; AID 504660, 2011; further: 0% is about no effect
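Tetracycline-induced HEK293 TREx D1 cells, force-coupled to calcium signalling, were dye-loaded with a no-wash calcium kit. Compound was pin-added after a 10 s baseline. Fluorescence was read kinetically at 1 cycle/s for 180 s, with calcium rises flagged as agonism.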
TRHR agonist = qHTS for Small Molecule Agonists and Allosteric Enhancers of Human TRH Receptor: Primary Screen for Agonists; Thyrotropin-releasing hormone receptor (Homo sapiens), P34981; TRHR cells, calcium flux fluo-8, FDSS agonist mode; activation, % at 2 µM; 0.18% of 360,000 active; AID 493084, 2011; further: 0% is about no effect
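Agonist-mode FDSS calcium read (Ex 480/Em 530, 1 s cycles) in 1536-well TRHR cells with fluo-8 dye, after 10-cycle baseline and 23 nL compound addition; TRH at EC20 (10 nM final) added afterwards for the enhancer phase.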
TRHR enhancer = qHTS for Small Molecule Agonists and Allosteric Enhancers of Human TRH Receptor: Primary Screen for Enhancers; Thyrotropin-releasing hormone receptor (Homo sapiens), P34981; TRHR cells, fluo-8 calcium fluorescence, EC20 TRH enhancement; enhancement, % at 2 µM; 0.66% of 360,000 active; in the data active means enhancement above about 30%; further: 0% is about no effect
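Enhancer read-out: after compound pinning and an initial kinetic agonist-mode read, an EC20 of TRH (10 nM final) was injected and fluo-8 calcium signal (Ex 480/Em 530) followed at 1 s/cycle for 100 cycles in TRHR-expressing cells.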
* hit, by the source's call; / = no result given. An excerpt weighted towards active compounds, which were near 4.7% of everything screened. Unless noted, no stated cut-off is given here; in the data, active means activation above about 30%; inactive means the rest.

SMILES	D1 potentiator	D1 antagonist	D1 agonist	TRHR agonist	TRHR enhancer
COc1cc(OC)cc(C(=O)Nc2ccc(S(=O)(=O)N3CCCCC3c3cccnc3)cc2)c1 (stereo not drawn)	-2	-10	1	0	2
CC(C)COc1ccc(C(=O)Nc2ccc(NC(=O)c3ccco3)cc2)cc1	-1	-35*	3	0	-1
O=C(N/N=C/c1coc2ccccc2c1=O)c1ccccc1	-7	-44*	1	0	-1
Cc1ccc(C)c(NC(=O)C(c2ccccc2)N2Cc3ccccc3C2=O)c1 (stereo not drawn)	7	-7	6	0	32*
CCOC(=O)/C(=C/C=C1\Sc2cc(OCC)c(OCC)cc2N1CC)C(C)=O	0	-30*	216*	244*	48*
O=[N+]([O-])c1ccc(O)c(Nc2c([N+](=O)[O-])ccc3nonc23)c1	-2	-49*	19	-2	7
COc1ccc(NCc2ccccc2-c2nnc(-c3ccccc3)o2)cc1Cl	-2	9	1	0	3
Cc1[nH]n(-c2ccccc2)c(=O)c1N=Nc1ccc2c(c1)OCO2	-9	-35*	1	-2	-4
COc1ccc(NC(=O)CCCN2C(=O)CCn3nc(-c4cn(C)c5ccccc45)cc32)cc1	-2	35	4	-1	2
CCOC(=O)c1c(/N=C/C2=C(O)CCCC2=O)sc(C)c1C	5	-22	-1	-2	-12
Cc1c([N+](=O)[O-])cc(C(=O)Nc2ccc(Cc3ccncc3)cc2)cc1[N+](=O)[O-]	-3	1	17	0	-4
CC1CCN(S(=O)(=O)c2ccc3c(c2)N(CC(=O)NCc2ccccc2)C(=O)CO3)CC1	0	-11	0	-1	-3
Brc1ccc(CNCc2cccs2)cc1	-2	-1	2	0	-3
COc1ccccc1CNC(=O)C(=O)NCC(c1cccs1)S(=O)(=O)c1ccccc1 (stereo not drawn)	4	/	7	-1	0
O=C(CN1CCc2ccccc2C1)N1CCN(S(=O)(=O)c2ccccc2)CC1	-6	-35*	3	-1	-3
COc1ccc(OC)c(-n2c(C)ccc2-c2ccc(S(C)(=O)=O)cc2)c1	-2	-69*	1	-1	17
CCOc1ccc(/C=C(\C#N)C(=O)Nc2sc3c(c2C(=O)OC)CCC3)cc1OC	-2	-10	14	0	8
COc1cc(CNCc2c[nH]c3ccccc23)cc(OC)c1	-6	-40*	26	1	5
Cc1[nH]c2ccccc2c1/C=N/NC(=O)c1cccc(F)c1	-2	-66*	1	0	25
O=C1CC(=C(c2ccccc2)c2ccccc2)C(=O)N1CCCCN1CCN(c2ccccc2)CC1	-11	-57*	1	0	20
COc1ccc(/C=C/c2nc(C#N)c(N3CCN(c4ccccc4)CC3)o2)cc1OC	4	-10	0	0	1
COc1ccc(-n2c(SCC(=O)NCc3ccccc3)nc3c([nH]c4ccccc43)c2=O)cc1	-3	0	4	0	-1
COc1ccccc1NC(=O)CCn1c(=S)oc2ccccc21	-8	4	2	-1	19
Cc1ccc2c(C(=O)CN3CCSCC3)c(C)[nH]c2c1	0	-44*	2	0	-5
Cc1ccc(CN2CC(C(=O)N3CCN(c4ccccc4Cl)CC3)CC2=O)cc1 (stereo not drawn)	-1	-17	2	-1	-3
SMILES	D1 potentiator	D1 antagonist	D1 agonist	TRHR agonist	TRHR enhancer
CC1(C)CCCC(C)(C)N1CC(O)COCCOc1ccc(Br)cc1 (stereo not drawn)	-2	-6	39*	0	-5
CCN(Cc1ccc(OC)c(F)c1)C(=O)/C=C/c1ccc(S(=O)(=O)N2CCOCC2)cc1	-6	-41*	7	-1	2
O=C(NC(=S)NCCC1=CCCCC1)c1ccc(Br)o1	-5	-32*	4	0	-8
COc1cccc(NC(=O)C2CCN(c3ccc(Sc4ccc(C)cc4)nn3)CC2)c1	1	-2	2	0	12
CCOc1ccc(NC(=O)CSc2nc3c(c(=O)[nH]2)CCCC3)cc1	1	15	5	0	12
Nn1c(Cc2ccccc2F)nnc1SCCOc1ccc(Cl)cc1	-6	-39*	0	-1	5
Cc1ccc2onc(CC(=O)N3CCN(c4cccc(C)c4C)CC3)c2c1	-2	15	0	0	3
Cc1ccc(C)c(NC(=O)CN2C(=O)CCc3cc(S(=O)(=O)N4CCCCC4)ccc32)c1	0	9	-2	0	-10
Cc1ccc(NC(=O)CN2C(=O)c3cccnc3Oc3ccc(Cl)cc32)cc1	1	-7	4	0	6
CC(C)C(C(=O)Nc1ccncc1)c1ccc(Cl)cc1 (stereo not drawn)	0	-7	51*	8	-3
O=C1Cc2cc(NS(=O)(=O)c3cc(F)ccc3F)cc3c2N1CCC3	-4	-60*	1	0	10
c1ccc(-c2noc(-c3cccnc3NCc3ccco3)n2)cc1	2	2	12	0	2
COc1cccc(NC(=S)N(CCCN2CCC(C)CC2)Cc2cccs2)c1	0	-7	4	0	30*
CC(C)C(C(=O)NC(C)(C)C)N1C(=O)c2ccccc2C1=O (stereo not drawn)	-10	9	1	0	-4
CCN(CC)C(=O)CC(c1ccc(N(C)C)cc1)c1c(OC)cc(OC)c2ccc(=O)oc12 (stereo not drawn)	2	5	1	-1	0
COc1ccc(CCNC(=O)c2ccc(Cl)c(S(=O)(=O)N3CCCC3)c2)cc1	-1	-50*	8	0	1
CCn1cnc2c(Nc3cc(F)cc(F)c3)nc(C(=O)COc3c(F)c(F)cc(F)c3F)nc21	-6	-4	1	-1	-4
C=CCOC(=O)C(=O)/C=C/c1c(C)n(C)n(-c2ccccc2)c1=O	1	-40*	-4	0	-3
CC(C)CCNC(=O)CN1C(=O)CSc2ccc(S(=O)(=O)N3CCC(C)CC3)cc21	4	-10	-1	0	-1
CCOc1ccc(NS(=O)(=O)c2ccc(C(=O)N3CC(C)OC(C)C3)cc2)cc1 (stereo not drawn)	-10	-59*	113*	15	4
Cc1cc(C)c(OCCCNCc2ccccc2)c(Br)c1	-1	0	37*	1	-1

Screening data (PubChem BioAssay)
